HCT116 PTEN-null – suppresses growth of cells with PTEN deletion; HCT116 PTEN-null viability, CellTiter-Glo, 60 h; stronger effect = lower value; viability, % at 10 µM; 1.2% of 140,000 active; AID 827;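 active = viability at or below a set limit, 4 SD under the median of all tested compounds, cut at about 3.7% in these data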;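 also: PTEN knockout HCT116 line with beta catenin targeted HCT116 as companion control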
ROMK primary – modulators of human ROMK potassium channel. Tet-inducible ROMK, thallium flux fluorescence; actives lie on both sides. B-score at 10 µM. AID 1918. 2% of 130,000 active. P48048;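 active = signal ratio slope over the read window, or its plate-corrected B-score, at least 3 SD from the plate mean, either direction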;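 also: B-score of the F/F0 ratio slope over 7 to 12 s after thallium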
L major viab – reduces viability of Leishmania major promastigotes. resazurin fluorescence viability. inhibition, % at 10 µM. 9% of 200,000 active. AID 1063; in the data active = inhibition above about 50%;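 also: promastigotes grown with compound for 44 hours at 28 °C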
HCT116 bCat-KO – beta-catenin-lacking colon tumor cell growth suppression | HCT116 beta-catenin knockout viability, CellTiter-Glo, 60 h; stronger effect = lower value | viability, % at 10 µM | 1.5% of 140,000 active | AID 818;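 active = viability at or under a set limit, the compound median less 4 SD, cut at about 6% in these data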;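 also: 0% = Hyamine 1622 control at 20 µM and 100% = untreated cell control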
INS promoter inh – TRM-6 insulin promoter activity inhibition. 0.9% of 130,000 active. AID 1273. inhibition, % at 2 µM. TRM-6 cells (human fetal islet line), insulin promoter-eGFP reporter, imaging; reporter expression induced with tamoxifen;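 active = inhibition above the mean plus 3 SD, with well images judged a real hit on visual review, cut at about 60% in these data, passing the limit was not always enough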
p97 ATPase inh – human p97 ATPase inhibition; P55072; inhibition, % at 8 µM; 0.42% of 220,000 active; recombinant p97 ATPase, Kinase-Glo ATP luminescence, 3 h; in the data active = inhibition above about 15%;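 also: 0% = DMSO vehicle and 100% = wells lacking enzyme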
Target sequence (P55072 whole entry, looked up): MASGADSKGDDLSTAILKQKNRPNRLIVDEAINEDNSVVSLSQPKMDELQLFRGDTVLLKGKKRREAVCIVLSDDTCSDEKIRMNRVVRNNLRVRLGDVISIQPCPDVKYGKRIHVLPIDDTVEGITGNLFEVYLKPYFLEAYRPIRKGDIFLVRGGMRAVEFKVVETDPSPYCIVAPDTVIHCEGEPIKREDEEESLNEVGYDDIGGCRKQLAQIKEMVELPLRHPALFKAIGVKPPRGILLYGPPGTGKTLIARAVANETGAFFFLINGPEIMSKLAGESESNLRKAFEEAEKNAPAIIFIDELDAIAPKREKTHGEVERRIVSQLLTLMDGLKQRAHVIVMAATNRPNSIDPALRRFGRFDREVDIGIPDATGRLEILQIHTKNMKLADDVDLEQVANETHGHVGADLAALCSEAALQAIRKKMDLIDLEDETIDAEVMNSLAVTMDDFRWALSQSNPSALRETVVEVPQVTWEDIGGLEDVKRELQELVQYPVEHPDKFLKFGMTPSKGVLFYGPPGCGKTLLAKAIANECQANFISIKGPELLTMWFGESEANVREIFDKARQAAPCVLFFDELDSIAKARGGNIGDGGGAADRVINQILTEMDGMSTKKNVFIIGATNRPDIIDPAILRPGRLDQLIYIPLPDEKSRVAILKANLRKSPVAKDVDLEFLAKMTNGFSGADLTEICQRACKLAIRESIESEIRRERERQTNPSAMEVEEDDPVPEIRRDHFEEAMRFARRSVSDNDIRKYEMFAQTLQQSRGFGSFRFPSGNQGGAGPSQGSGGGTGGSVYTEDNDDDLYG
An asterisk follows results filed as active. In the library only some 10% were active in any assay of this set; here they are far more common.

Screening COc1ccc(NC(=O)C2=CCN(S(=O)(=O)c3ccccc3)CC2)cc1OC returned p97 ATPase inh 4.3.
CN(c1cccc(NC(=O)c2ccc(N(C)S(=O)(=O)c3ccccc3)cc2)c1)S(C)(=O)=O was read as L major viab 61.7* and p97 ATPase inh 3.9.
COc1cc(C(=O)NCCCNc2ccc([N+](=O)[O-])cc2)cc(OC)c1OC was read as HCT116 PTEN-null 80.7, ROMK primary -1.09, L major viab 76.9*, HCT116 bCat-KO 89.5, INS promoter inh -29.7 and p97 ATPase inh 3.6.
`Cc1nn(CC(=O)Nc2ccc(S(=O)(=O)N(C)C)cc2)c(C)c1[N+](=O)[O-]` gave HCT116 PTEN-null 97.6, ROMK primary 0.68, L major viab 0.3, HCT116 bCat-KO 80.0, INS promoter inh -16.7 and p97 ATPase inh 2.7.
For CC1(C)N=C(c2ccc(Cl)cc2Cl)C(=O)N1 the results were HCT116 PTEN-null 114.8, ROMK primary 0.0197, L major viab -5.2, HCT116 bCat-KO 94.2 and p97 ATPase inh 3.2.
Cc1cc(-c2csc3nc[nH]c(=S)c23)cc(C)c1C was read as ROMK primary 5.18*, L major viab 17.4 and p97 ATPase inh 0.7.
For O=C(NCCNC1CCC(c2ccccc2)CC1)c1ccc(F)cc1 (stereo unspecified) the results were ROMK primary -1.65, L major viab 94.0* and p97 ATPase inh 2.2.
For CCN(CC)c1ccc2c(C)c(CO)c(=O)oc2c1 the results were ROMK primary 0.0315, L major viab 2.0 and p97 ATPase inh -2.9.
Screening CCOC(=O)Cc1csc(NC(=O)CSc2nc(N)c3c(C)c(C)sc3n2)n1 returned HCT116 PTEN-null 96.6, ROMK primary 1.03, L major viab -2.6, HCT116 bCat-KO 87.4, INS promoter inh 100.0* and p97 ATPase inh -1.5.
CC1CCc2c(cnc3ncnn23)C1 (stereo unspecified) was read as p97 ATPase inh 4.2.
CSC1=NC(C)(C)C=C(/C=C/c2ccc(Cl)cc2Cl)N1 was read as ROMK primary 0.0444, L major viab 71.7*, INS promoter inh 7.1 and p97 ATPase inh 3.5.
`O=C(NCCCN1CCN(c2ccccc2F)CC1)Nc1ccccc1[N+](=O)[O-]` gave ROMK primary -0.138, L major viab 7.2, INS promoter inh 78.4* and p97 ATPase inh -3.3.
For COc1ccc(NC(=S)N(CCCN2CCOCC2)Cc2cn(C)c3ccccc23)cc1 the results were HCT116 PTEN-null 73.3, ROMK primary -0.681, L major viab 14.5, HCT116 bCat-KO 75.4, INS promoter inh -100.0 and p97 ATPase inh 1.7.
CCOC(=O)C1(CCc2ccccc2)CCN(C(=O)C(C)n2cncn2)CC1 (stereo unspecified) was read as ROMK primary 0.358, L major viab -8.7 and p97 ATPase inh 0.0.
`CCOc1ccc(S(=O)(=O)NCCN2CCOCC2)c2ccccc12` gave HCT116 PTEN-null 83.2, L major viab 95.9*, HCT116 bCat-KO 101.8 and p97 ATPase inh -0.1.
Cc1ccc(CN2CCC(C(=O)NCCC(C)C)CC2)o1 was read as HCT116 PTEN-null 94.6, L major viab 60.2*, HCT116 bCat-KO 88.3 and p97 ATPase inh -3.9.
Cc1c(C(=O)NCC(C)C)sc2nc(-c3ccc(F)cc3)cn12 was read as HCT116 PTEN-null 100.5, L major viab -3.0, HCT116 bCat-KO 106.5, INS promoter inh 57.1 and p97 ATPase inh -1.4.
`CC(C)n1c(N2CCN(CC(=O)Nc3ccc4c(c3)OCCO4)CC2)nc2ccccc21` gave HCT116 PTEN-null 82.5, ROMK primary -0.927, L major viab 51.1*, HCT116 bCat-KO 89.4 and p97 ATPase inh -2.3.
`CC1(C)CC(=NNC(=O)c2n[nH]c3c2CCC3)CC(C)(C)N1` gave ROMK primary -0.147, L major viab -1.3 and p97 ATPase inh 3.7.
Screening O=C(CCCn1c(=O)[nH]c2ccc(Br)cc2c1=O)NCc1ccc(Cl)cc1 returned ROMK primary 0.322, L major viab -3.3 and p97 ATPase inh -2.9.

Compound activity as filed in PubChem BioAssay.
